Assay outcomes deposited in PubChem BioAssay by The Scripps Research Institute Molecular Screening Center.
DAGLB inhibitor – diacylglycerol lipase beta (human) inhibition | HEK293T DAGLB membrane lysate, EnzChek fluorogenic substrate | inhibition, % at 5.17 µM | actives 0.059% (n = 340,000) | AID 504411; in the data active = inhibition above about 34%;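 note: 0% = enzyme with vehicle and 100% = wells lacking enzyme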
Target sequence (Q8NCG7 whole entry, looked up): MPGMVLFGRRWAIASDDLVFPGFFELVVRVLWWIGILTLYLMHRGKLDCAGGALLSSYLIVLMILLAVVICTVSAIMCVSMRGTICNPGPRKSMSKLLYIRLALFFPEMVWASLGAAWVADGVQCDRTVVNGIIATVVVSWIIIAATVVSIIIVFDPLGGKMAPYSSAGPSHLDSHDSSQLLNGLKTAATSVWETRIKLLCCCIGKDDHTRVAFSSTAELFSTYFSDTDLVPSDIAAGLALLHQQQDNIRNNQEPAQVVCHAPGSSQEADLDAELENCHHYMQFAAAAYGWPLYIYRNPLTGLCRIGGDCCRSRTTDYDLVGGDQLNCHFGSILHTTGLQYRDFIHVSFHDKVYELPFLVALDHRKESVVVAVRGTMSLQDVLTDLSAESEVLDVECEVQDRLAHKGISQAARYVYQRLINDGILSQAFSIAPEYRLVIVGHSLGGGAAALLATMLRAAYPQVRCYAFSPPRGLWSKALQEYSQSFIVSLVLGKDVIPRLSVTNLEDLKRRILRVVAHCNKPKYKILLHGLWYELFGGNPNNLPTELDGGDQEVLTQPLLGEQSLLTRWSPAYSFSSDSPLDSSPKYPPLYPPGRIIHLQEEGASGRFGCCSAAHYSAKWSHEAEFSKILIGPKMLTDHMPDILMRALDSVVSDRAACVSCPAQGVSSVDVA
PAFAH1B2 inh – PAFAH1B2 (human) inhibition | P68402 | recombinant PAFAH1B2, FP-rhodamine activity probe, fluorescence polarization | inhibition, % at 3.39 µM | actives 1.2% (n = 340,000);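 active = inhibition above the mean of all tested compounds plus 3 SD, cut at about 24% in these data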;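 note: 0% = enzyme with DMSO and 100% = wells lacking PAFAH1B2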
PAFAH1B3 inh – blocks human PAF acetylhydrolase 1B catalytic subunit 3. Q15102. recombinant PAFAH1B3, FP-rhodamine probe, fluorescence polarization. inhibition, % at 3.39 µM. actives 0.28% (n = 340,000);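 active = inhibition above the screen-wide average of all tested compounds plus 3 SD, cut at about 25% in these data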;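 note: 0% = enzyme with DMSO only and 100% = wells lacking PAFAH1B3 protein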
pPAFAH inh – pPAFAH (human) enzyme inhibition; Q13093; recombinant pPAFAH, FP-rhodamine probe fluorescence polarization; inhibition, % at 3.39 µM; actives 1.5% (n = 330,000);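 active = inhibition above the mean inhibition across the screen plus 3 SD, cut at about 25% in these data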;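 note: inhibitors block binding of the rhodamine activity-based probe so polarization drops; 0% = enzyme with DMSO and 100% = wells lacking pPAFAH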
PAFAH2 inh – inhibitors of human PAFAH2; actives 0.99% (n = 340,000); inhibition, % at 3.39 µM; recombinant PAFAH2, FP-rhodamine activity probe, fluorescence polarization; Q99487;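 active = inhibition above the mean over all tested compounds plus 3 SD, cut at about 30% in these data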;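 note: inhibitors block probe labeling of enzyme so polarization drops; 0% = enzyme with DMSO and 100% = wells lacking PAFAH2 protein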
HTRA1 inhibitor – blocks human HTRA1 serine peptidase; Q92743; recombinant HTRA1, FP-rhodamine activity-based probe, fluorescence polarization; inhibition, % at 5.96 µM; actives 0.5% (n = 340,000); AID 504803; in the data active = inhibition above about 36%;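 note: 0% = enzyme with DMSO and 100% = wells lacking enzyme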
* marks the source's active call; other numbers are inactive results; x = not tested or not shown. A selection: hits, their analogues and other compounds. The true share with any hit is near 2.8%.

SMILES	DAGLB inhibitor	PAFAH1B2 inh	PAFAH1B3 inh	pPAFAH inh	PAFAH2 inh	HTRA1 inhibitor
CC1CCc2c(sc3nc(CN4CCOCC4)nc(NS(=O)(=O)c4cccc([N+](=O)[O-])c4)c23)C1 (stereo not drawn)	7	0	6	25*	6	0
O=C1CC(c2ccco2)CC(O)=C1C=Nc1cc(Cl)ccc1O (stereo not drawn)	7	7	14	34*	9	21
COc1ccccc1CNC(=O)COC(=O)Cc1ccc(Cl)cc1	-1	2	8	27*	1	1
Cc1c(Cl)cccc1NS(=O)(=O)c1ccccc1	-2	4	4	x	0	-4
C#CCOCCOCCOCCNc1nc(N2CCN(C(=O)CCCCCCCCCCNC(=O)Cn3cc(C[C@@H](C)O)nn3)CC2)nc(N2CCN(C(=O)CCCCCCCCCCNC(=O)[C@H](CCCCN)n3cc(CCCC(=O)O)nn3)CC2)n1	-2	-3	-12	25*	-4	-39
CCC(=O)OC1(C)C(=O)C=C2C=C(c3ccc(C#N)cc3)OC=C2C1=O (stereo not drawn)	12	7	18	33*	11	23
O=C(COc1ccc(F)cc1)NCCNC(=O)COc1ccc(F)cc1	1	3	-3	-1	-1	5
CC(C)(C)c1ccc(OCCCC(=O)Nc2nnc(C3CC3)s2)cc1	-3	x	x	x	x	-4
CCc1nnc(SCC(=O)NC2CC2)n1CC	-4	4	3	2	-5	-4
CCN(CC(=O)NCc1ccc(F)cc1)CC(=O)NC1CCCC1	3	-1	8	1	-7	-4
CC(C)(C)c1ccc(C(CC(=O)O)NC(=O)C23CC4CC(CC(C4)C2)C3)cc1 (stereo not drawn)	-2	26*	-7	31*	10	-2
Fc1ccc(CSc2nnc(-c3cnccn3)n2Cc2ccco2)cc1	0	6	3	5	-5	3
O=C(N/N=C\c1ccc[nH]1)C1COc2ccccc2O1 (stereo not drawn)	1	6	14	3	11	5
COC(=O)c1ccsc1NS(=O)(=O)c1ccccc1	0	5	5	28*	0	11
N#C/C(=C(/O)CCl)c1nc(-c2ccccc2)cs1	4	-1	-4	23	19	-2
CC1CC(C)CN(S(=O)(=O)c2ccc(C(=O)NNC(=O)c3ccccc3F)cc2)C1 (stereo not drawn)	1	26*	3	2	5	1
Nc1nc(C2CCCCC2)cs1	-3	58*	7	-1	-1	0
CCOC(=O)c1sc(Nc2ccccc2)nc1C	-5	2	4	9	0	-8
COc1cc(-c2ccc3oc(-c4cccc(C)c4)c(C#CC4(O)CCCCC4)c3c2)cc(OC)c1OC	-10	-3	-7	27*	-8	-100
CC(=O)Nc1cccc(C(=O)OCC(=O)NC(=O)NC2CCCC2)c1	-4	x	x	x	x	6
O=C(CNC(=O)c1ccccc1C(F)(F)F)N/N=C/c1cccs1	-2	-2	4	5	4	4
COc1cccc(CC(NC(C)=O)C(=O)NC2CCN(C(=O)Nc3ccc(C)cc3)CC2)c1 (stereo not drawn)	-3	-1	5	x	-5	-4
O=C1CC(c2cccc(Cl)c2)c2cc3c(cc2N1)CCC3 (stereo not drawn)	1	-1	1	28*	7	-41
CC(C)c1cccc(C(C)C)c1NC(=O)COC(=O)[C@H](C)NC(N)=O	0	2	-2	-1	0	-4
CC1(OC(=O)C2CCCC2)C(=O)C=C2C=C(C3CC3)OC=C2C1=O (stereo not drawn)	x	x	x	26*	x	x
CN(C)c1ccc(O)c2c1CC1CC3[C@@H](N(C)C)C(=O)C(C(N)=O)C(=O)[C@]3(O)C(=O)C1C2=O (stereo partly drawn)	7	8	16	20	3	28
CC(C)CCN1C(=O)c2ccc(C(=O)Nc3ccc(O)cc3C(=O)O)cc2C1=O	3	10	2	10	11	7
O=C(O)CCCC(=O)Nc1ccc(Br)cc1C(=O)O	2	27*	8	-3	-5	1
Cc1c(Cl)ccc2c(C(O)CBr)cc(-c3ccccc3)nc12 (stereo not drawn)	-3	-6	0	x	-20	-63
CCN(CC)CCN1C(=O)C(=O)/C(=C(/O)c2ccc(S(=O)(=O)N3CCOCC3)cc2)C1c1ccc(C(C)(C)C)cc1 (stereo not drawn)	0	-5	5	4	-3	7
